Measurements from publication PMC4336329 (PLoS ONE, 2015).
Among all 310,000 compounds or so, about 14,000 (4.5%) showed an effect of 50% or more. Effects have a minus sign here. What follows is part of a selection rich in strong results, with near analogues and random picks from the rest.

Biological target: human ether-à-go-go-related gene (hERG) potassium channel (human, UniProt Q12809)
Test: primary screen, population patch clamp on CHO cells stably expressing hERG; higher = less effect of the substance
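Also: peak tail current of the secondary pulse compared with the same well before compound.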

human ether-à-go-go-related gene (hERG) potassium channel, sequence (Q12809 whole entry, looked up): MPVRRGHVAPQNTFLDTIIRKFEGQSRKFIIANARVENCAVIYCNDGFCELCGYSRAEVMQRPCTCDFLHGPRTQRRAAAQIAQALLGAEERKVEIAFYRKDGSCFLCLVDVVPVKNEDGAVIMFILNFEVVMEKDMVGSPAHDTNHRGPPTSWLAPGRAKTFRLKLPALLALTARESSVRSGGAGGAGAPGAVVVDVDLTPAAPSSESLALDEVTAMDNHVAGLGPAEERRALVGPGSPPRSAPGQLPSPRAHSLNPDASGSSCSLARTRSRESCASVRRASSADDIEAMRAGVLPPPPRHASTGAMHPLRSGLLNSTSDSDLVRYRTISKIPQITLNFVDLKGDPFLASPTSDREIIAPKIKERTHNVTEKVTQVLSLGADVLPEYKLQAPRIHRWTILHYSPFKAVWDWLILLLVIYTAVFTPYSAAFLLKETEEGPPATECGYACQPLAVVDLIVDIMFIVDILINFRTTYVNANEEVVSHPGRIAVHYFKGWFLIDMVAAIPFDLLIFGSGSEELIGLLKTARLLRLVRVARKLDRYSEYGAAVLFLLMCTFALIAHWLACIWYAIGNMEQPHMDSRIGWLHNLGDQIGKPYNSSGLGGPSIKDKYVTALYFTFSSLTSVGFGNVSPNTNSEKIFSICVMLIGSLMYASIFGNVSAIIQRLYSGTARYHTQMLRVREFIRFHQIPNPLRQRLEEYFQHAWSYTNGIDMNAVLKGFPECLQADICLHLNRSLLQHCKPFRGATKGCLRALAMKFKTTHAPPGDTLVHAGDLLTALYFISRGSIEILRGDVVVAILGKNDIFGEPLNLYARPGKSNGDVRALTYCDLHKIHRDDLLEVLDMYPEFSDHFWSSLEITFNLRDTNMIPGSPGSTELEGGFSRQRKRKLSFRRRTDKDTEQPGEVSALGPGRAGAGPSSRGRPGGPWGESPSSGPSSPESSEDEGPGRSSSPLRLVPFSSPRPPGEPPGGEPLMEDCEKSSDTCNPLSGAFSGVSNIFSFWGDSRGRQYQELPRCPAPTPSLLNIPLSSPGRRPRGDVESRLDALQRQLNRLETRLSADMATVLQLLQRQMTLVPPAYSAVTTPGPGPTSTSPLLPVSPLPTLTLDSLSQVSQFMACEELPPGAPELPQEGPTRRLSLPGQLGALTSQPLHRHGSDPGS

SMILES	hERG current change (%, negative = inhibition) at 10uM [%]
Cc1cc(NC(=O)CSc2nc(-c3cccs3)nc3ccccc23)no1	14.7
NC(=O)c1ccccc1NC(=O)c1ccc2c(c1)OCO2	5.14
COCCN(CC1CCCN(C2Cc3ccccc3C2)C1)C(=O)CSC (stereo not shown)	-10.7
CCOc1ccc(N2CC(C(=O)NCCN3C(=O)S/C(=C\c4cccnc4)C3=O)CC2=O)cc1 (stereo not shown)	-0.149
Cc1cc(C)nc(-n2nc(C)cc2NC(=O)CN2CCCC2)n1	-34.1
O=C1C2CC=C(Cl)CC2C(=O)N1CCC[n+]1cccc2ccccc21 (stereo not shown)	8.95
CCC(C)n1c(=S)[nH]c2ccccc2c1=O (stereo not shown)	-0.621
O=C(NCc1cccc(Cl)c1)C1CCCN(c2ncnc3c2nc2n3CCCCC2)C1 (stereo not shown)	-73.5
NC(=S)N/N=C1\CCOc2ccc(F)cc21	-76.9
CC(=O)NS(=O)(=O)c1ccc(NC(=O)COc2ccc(C(=O)c3ccccc3)cc2)cc1	15.8
Clc1ccc(-c2ccn[nH]2)cc1	3.54
Cc1cc(C)c(NC(=O)CS)c(Cl)c1	6.4
O=C(/C=C/c1ccc([N+](=O)[O-])cc1)N1CCN(S(=O)(=O)c2ccccc2)CC1	-34.1
O=c1c2ccccc2cnn1Cc1n[nH]c(=S)n1-c1ccc(Cl)cc1	14.5
CCOC(=O)c1cc2c(ccn2-c2ccc(F)cc2)n1CC(=O)N1CCN(C(=O)c2ccco2)CC1	-26.1
CCOC(=O)c1ccc(N=C(C)c2c(O)[nH]c(=O)[nH]c2=O)cc1	10.8
Cc1ccccc1OCC(=O)NCC1CCCO1 (stereo not shown)	13.3
Cc1cccc(OCC(O)Cn2c(=N)n(CCN3CCOCC3)c3ccccc32)c1.Cl (stereo not shown)	-57.9
O=C(c1ccco1)N1CCN(c2ccc(Cl)cc2)CC1	-40.7
O=C(CN1C(=O)S/C(=C\c2ccc(F)cc2)C1=O)NCCCn1ccnc1	-58.9
Cc1c(C)n(C)c2ccc(C(=O)NCCCN3CCCCC3)cc12	-17.2
O=C(c1ccc(Br)cc1)N1CCC(C(=O)N2CCN(c3ccccc3)CC2)CC1	-68.5

SMILES	hERG current change (%, negative = inhibition) at 10uM [%]
CN(C)C1(CNC(=O)C2CCN(S(=O)(=O)c3c(Cl)cccc3Cl)CC2)CCCCC1	-67.5
Cc1ccc(Cc2cnc(N3C(=N)SC(c4ccccc4)C3=O)s2)cc1 (stereo not shown)	3.87
CCN(c1ccccc1)S(=O)(=O)c1ccc(Cl)c(NC(=O)CSc2nnc(C)s2)c1	-24.2
NC(=O)COc1ccc(C23CC4CC(CC(C4)C2)C3)cc1	7.2
O=C(O)Cc1ccc(NC(=O)c2cnccn2)cc1	26.1
O=C(Cc1cccs1)N/N=C/C=C/c1ccccc1[N+](=O)[O-]	-0.125
CCN(CC)c1ccc(S(=O)(=O)N2CCCCC2)cc1NC(=O)C1CCC1	-15.3
CC1CCN(S(=O)(=O)c2ccc3ncn(CC(=O)N4CCN(C)CC4)c(=O)c3c2)CC1	-16.3
Cc1cc(C)c(NC(=O)CSc2ccc(-c3ccccn3)nn2)c(C)c1	17.9
Cc1nc2ccccc2nc1N1CCOCC1	5.42
Cc1cc(C)c2c(CN3CCN(Cc4ccccc4)CC3)cc(=O)oc2c1.Cl	-66.9
NC1=Nc2cccc3cccc1c23	21.3
CC(=O)c1ccc(NC(=O)Cn2cnc(S(=O)(=O)N3CCC(C)CC3)c2)cc1	21.4
Cc1ccc(SCC2=NN(c3nc(C)cc(C)n3)C(=O)C2)cc1	-16
COc1ccc(OC)c(NC(=O)C2C(C(=O)O)C3(Cl)C(Cl)=C(Cl)C2(Cl)C3(Cl)Cl)c1 (stereo not shown)	7.73
O=C1CN(C(=O)CSc2nnc(Nc3ccccc3)s2)c2ccccc2N1	0.255
CCN(CC)CCCN1C(=O)CSC1c1ccc2c(c1)OCO2.Cl (stereo not shown)	-39.2
Cn1c(-c2ccccc2)cnc1SCC(=O)N1CCCc2ccccc21	-27.9
CCN(CC)S(=O)(=O)c1ccc(N2CCOCC2)c(NC(=O)c2ccc(NC(C)=O)cc2)c1	-0.15
Cc1csc(C(C#N)C(=O)c2ccc(S(=O)(=O)N3CCCC3)cc2)n1 (stereo not shown)	5.45
CSc1nsc(SC)c1C(N)=O	10.6
CCC1C(=O)N=C(SCC(=O)Nc2ccc(C)cc2)N(c2ccccc2)C1=O (stereo not shown)	19.4

SMILES	hERG current change (%, negative = inhibition) at 10uM [%]
COc1ccc(/C=C2\SC(=S)N(Cc3cccnc3)C2=O)cc1C	-3.04
Cc1nn(Cc2ccccc2Cl)c2sc(C(=O)NC(C)(C)C)cc12	10.7
CC1Cc2ccccc2N1S(=O)(=O)c1cccc(C(=O)NCCCO)c1 (stereo not shown)	-27.9
COc1ccc(C2C3=C(CC(C)(C)CC3=O)Oc3ncn4nc(-c5cccnc5)nc4c32)cc1 (stereo not shown)	-2.59
O=C(CCCN1C(=O)c2ccccc2C1=O)NCC1CCCO1 (stereo not shown)	12.2
CSc1ccc2c(c1)C(N1CCN(C)CC1)Cc1ccc(F)cc1S2.O=C(O)/C=C\C(=O)O (stereo not shown)	-58.8
Fc1cccc(NCCc2c[nH]c3ccccc23)n1	11.3
COC(=O)c1cc(S(=O)(=O)N2CCN(c3ccc([N+](=O)[O-])cc3)CC2)c[nH]1	-53.9
CCOc1ccc(S(=O)(=O)N2CCC(C(=O)NCc3ccccn3)CC2)cc1	-25.9
O=C(CSc1ccc([N+](=O)[O-])cc1)NCC1CCCCC1	-15
COc1ccc(C(=O)NCc2nnc(SCC(=O)N3CCOCC3)o2)cc1OC	13.7
O=C(c1ccc(Br)cc1)N1CCC(C(=O)N2CCN(Cc3ccccc3)CC2)CC1	-60.1
Cc1ccc(S(=O)(=O)NC(CC(=O)O)c2ccccc2)c(C)c1 (stereo not shown)	5.52
O=c1[nH]c(=O)n(Cc2ccc(F)cc2)c(O)c1C=NCCCn1ccnc1	4.08
CCOc1cccc(N2C(=O)CC(N3CCN(c4nc5ccccc5s4)CC3)C2=O)c1 (stereo not shown)	5.09
CC(C)N1CCC(N2CCN(CCCc3ccccc3)CC2CCO)CC1 (stereo not shown)	10.1
O=C1[C@H]2[C@@H](c3ccc(Cl)cc3)N3C(=O)N(c4cccc(Cl)c4)C(=O)[C@@]3(Cc3ccccc3)[C@H]2C(=O)N1C1CCCCC1	-2.02
O=C(CCCN=C1NS(=O)(=O)c2ccccc21)OCc1cc([N+](=O)[O-])cc2c1OCOC2	-14.7
Cc1ccccc1NC(=O)Nc1nc2ccc(S(C)(=O)=O)cc2s1	-2.53
COc1ccccc1NC(=O)Cn1cnc2c1c(=O)n(C)c(=O)n2C	17.9
CC(OC(=O)CN1C(=O)NC2(CCCC2)C1=O)C(=O)Nc1cccc(Cl)c1 (stereo not shown)	-15.3
OC(c1ccc(Cl)cc1)C(O)c1nc2ccccc2[nH]1 (stereo not shown)	-2.47

SMILES	hERG current change (%, negative = inhibition) at 10uM [%]
COc1ccc(-c2nnc(SCc3nc4ccccc4s3)n2C(C)C)cc1	-67.7
CC(C)OCCCn1c(=N)c(C(N)=S)cc2c(=O)n3ccccc3nc21	-81.5
CCC(=O)N1N=C(c2cccs2)CC1c1ccc(C)cc1 (stereo not shown)	2.52
O=C(O)C1C2C=CC(C2)C1C(=O)Nc1cccc(C(F)(F)F)c1 (stereo not shown)	8.95
O=C(Cc1ccccc1)Nc1cccc(S(=O)(=O)N2CCCCCC2)c1	-49.1
Cn1c(N2CCOCC2)c(/C=N/O)c2ccccc21	7.51
CN(CC(=O)Nc1ccc(C#N)cc1)CC(=O)Nc1ccc(N2CCOCC2)cc1	-56.3
Clc1ccc(Cn2ncc3c(NCc4cccnc4)ncnc32)cc1	-51.2
Br.Cc1ccc(C)c(C(=O)CN2C3=NCCCN3c3ccccc32)c1	-69.2
CCCCc1cc(=O)oc2c(CN(C)C)c(O)c(Cl)cc12	-1.34
COC(=O)c1ccccc1NC(=S)NC(NC(=O)COc1ccccc1)C(Cl)(Cl)Cl (stereo not shown)	7.66
CC(C)(C)OC(=O)N1CCC(CC2CC(c3cccc(Br)c3)=NO2)(C(=O)NCC2CCCCC2)CC1 (stereo not shown)	13.7
CCOC(=O)c1cc(-c2ccncc2)nc2c1c(C)nn2-c1ccccn1	-63.3
Cc1cccn2c(=O)c3cc(C(=O)NC4CCCC4)c(=N)n(CCc4ccccc4)c3nc12	-74.5
O=C(O)c1ccc2c(c1Sc1ccccc1)C(=O)c1ccccc1C2=O	-4.82
O=C(Nc1nc2c(F)cccc2s1)C1CC1	-8.38
O=C(O)c1cnc(-c2ccccc2)nc1Sc1ccccc1	14.2
CC(=O)Nc1cccc(NC(=O)c2cc([N+](=O)[O-])ccc2N2CCCCC2)c1	-69.3
CN1CCN(CCCCOc2ccccc2-c2ccccc2)CC1.O=C(O)C(=O)O	-38.2
Cc1ccnc(-n2c(C)cc(/C=C3\C(=O)NC(=S)N(C)C3=O)c2C)c1	12.9
O=C(Nc1ccccc1C(=O)Nc1ccc2c(c1)OCO2)c1cccs1	3.6
CCCCCCNC(=O)c1cc(-c2ccco2)nc2ccccc12	-11.5
